Among the test systems are T-47D breast; BT-549 breast; MDA-MB-435 melanoma; SW-620 colon; MCF7 breast; HCT-116 colon; HCC-2998 colon; KM12 colon.
Assay in all cases: NCI-60 one-dose screen, 48 h (100 = growth as untreated, 0 = no growth, -100 = all killed)
Common to all, as to settings: 10 µM unless noted

Growth data for 16 compounds are collected here from PubChem BioAssay (NCI).

About 83,000 compounds went through this panel and 20% of them were active in at least one assay; those are over-represented in the sample as a whole.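 A percent growth of 40 corresponds to 60% growth inhibition; 0 means no net growth; -100 means all cells died. Active threshold: below 10.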 Unmarked numbers belong to inactive results. The source made the active and inactive calls.

As for `Clc1ccc(C2CC(c3cccc(Nc4ccncc4)c3)=NN2c2cc(Cl)cc(Cl)c2)cc1` (stereo not drawn), the growth is 86.4% with T-47D breast; 104% in the test with BT-549 breast; 12.7% in the test on MDA-MB-435 melanoma; -73.1% (active) in the test with SW-620 colon; -8.62% (active) in the test on MCF7 breast; -74.2% (active) in the test on HCT-116 colon. The results for the growth in the test on HCC-2998 colon and in the test with KM12 colon were 19.6% and 9.65% (active), respectively.
Turning to `CCCCCCCCCCCCCCCC(=O)OC[C@@]1(O)C[C@@]23CC[C@@H]4C(C)(C)[C@H](O)CC[C@@]4(C)[C@@H]2CC[C@H]1C3`, the growth in the test on T-47D breast was 98.1%; in the test on BT-549 breast, 91.5%; with MDA-MB-435 melanoma, 108%; in the test on SW-620 colon, 110%; in the test with MCF7 breast it was 97%; with HCT-116 colon it was -67% (active). Further, the growth was 107% in the test on HCC-2998 colon and 108% in the test on KM12 colon.
Turning to `CC(=O)N1N=C(c2cccc(Nc3ccncc3)c2)CC1c1ccccc1` (stereo not drawn), the growth is 80.4% in the test with T-47D breast; 58.2% in the test with BT-549 breast; 89.1% in the test with MDA-MB-435 melanoma; 93.6% with SW-620 colon; 81.3% with MCF7 breast; -24.4% (active) with HCT-116 colon. Further, the growth in the test on HCC-2998 colon was 103%; in the test on KM12 colon, 101%.
For `CN1CCN(CCCOc2ccc3ncnc(Nc4ccc(Oc5cccc(C(F)(F)F)c5)c(Cl)c4)c3c2)CC1`, the growth is 19.2% in the test on T-47D breast; 69.9% in the test with BT-549 breast; -82% (active) with MDA-MB-435 melanoma; -71.6% (active) in the test with SW-620 colon; -28.7% (active) with MCF7 breast; -62% (active) in the test with HCT-116 colon. The growth is -66.2% (active) with HCC-2998 colon and -3.45% (active) with KM12 colon.
Take `O=C(O)CCCCCCCCCCCCCCC(=O)O`: the growth with T-47D breast was 110%; in the test with BT-549 breast it was 105%; with MDA-MB-435 melanoma it was 109%; with SW-620 colon, 109%; in the test on MCF7 breast it was 97%; in the test with HCT-116 colon, 107%. For the same compound, the growth was 101% in the test with HCC-2998 colon and 102% with KM12 colon.
`CC[N+](CC)(CCCC(C)[N+]1(Cc2ccccc2)C(C)=CC=C1C)Cc1ccccc1` (stereo not drawn): the growth was 77.7% in the test on T-47D breast; 82.9% with BT-549 breast; 82.8% in the test on MDA-MB-435 melanoma; 89% in the test with SW-620 colon; 81% in the test with MCF7 breast; 47.6% in the test on HCT-116 colon. In addition, the values for the growth in the test on HCC-2998 colon and with KM12 colon were 80.8% and 81.7%, respectively.
For `CN1CCN(CCCNc2nccc(-c3c(-c4ccc(F)c(O)c4)nc4sccn34)n2)S1(=O)=O`, the growth in the test with T-47D breast was 90.1%; in the test with BT-549 breast it was 128%; in the test with MDA-MB-435 melanoma, 40.8%; in the test on SW-620 colon, 112%; in the test with MCF7 breast, 85%; with HCT-116 colon, 75.9%. The growth with HCC-2998 colon was 108%; with KM12 colon, 94.3%.
For `O=C(O)c1ccc[n+](CC(=O)N2CCN(c3cc4c(cc3F)c(=O)c(C(=O)O)cn4C3CC3)CC2)c1`, the growth in the test with T-47D breast is 85.9%; in the test with BT-549 breast it was 75.1%; with MDA-MB-435 melanoma it was 67.4%; in the test with SW-620 colon, -3.29% (active); with MCF7 breast it was 50.9%; in the test on HCT-116 colon, 23.9%. Further, the values for the growth with HCC-2998 colon and in the test on KM12 colon were 111% and 92.2%, respectively.
With `CC(=O)Nc1ccc(S(=O)(=O)NC2CCCCC2)cc1`, the growth was 90.9% in the test on T-47D breast; 96.4% in the test on BT-549 breast; 105% in the test with MDA-MB-435 melanoma; 97.7% with SW-620 colon; 96.9% in the test on MCF7 breast; 103% in the test on HCT-116 colon. In addition, the growth is 102% with HCC-2998 colon and 104% in the test with KM12 colon.
In the case of `NC(=S)N/N=C(/c1ccccc1)c1ccccc1N`, the growth in the test with T-47D breast is 43.7%; with BT-549 breast, 104%; in the test with MDA-MB-435 melanoma, 90.4%; in the test with SW-620 colon it was 79.2%; with MCF7 breast, 39.7%; with HCT-116 colon, 3.36% (active). Besides, the figures for the growth in the test with HCC-2998 colon and in the test on KM12 colon were 113% and 98.9%, respectively.
As for `Cc1ccc(O)c(C(=O)O)c1`, the growth in the test with T-47D breast is 106%; in the test on BT-549 breast it was 111%; with MDA-MB-435 melanoma, 111%; in the test with SW-620 colon, 104%; in the test with MCF7 breast, 104%; with HCT-116 colon, 108%. Moreover, the growth is 110% in the test on HCC-2998 colon and 108% in the test on KM12 colon.
Take `COc1ccc(C(=O)c2cc3c(N)c(C(=O)Nc4cccc(Cl)c4C)sc3nc2C)cc1`: the growth in the test with T-47D breast was 40.9%; in the test with BT-549 breast, 36.9%; in the test on MDA-MB-435 melanoma, -6.97% (active); in the test with SW-620 colon, 23.2%; with MCF7 breast it was 19.4%; in the test on HCT-116 colon it was 7.35% (active). The growth in the test on HCC-2998 colon is 17.1%; in the test on KM12 colon, 10.6%.
As for `CC(=O)OCC(=O)C1(O)C(C)CC2C3C=C(C)C4=Cc5c(cnn5-c5ccccc5)CC4(C)C3C(O)CC21C` (stereo not drawn), the growth in the test on T-47D breast is 40.4%; in the test on BT-549 breast it was 21.5%; in the test on MDA-MB-435 melanoma it was 33.7%; in the test on SW-620 colon it was -30% (active); in the test with MCF7 breast it was 12.8%; in the test on HCT-116 colon it was 3.77% (active). Moreover, the values for the growth with HCC-2998 colon and in the test on KM12 colon were 13.5% and -28.7% (active), respectively.
Take `COc1ccc(C(O)c2cc3c(N)c(C(=O)Nc4ccccc4)sc3nc2C)cc1` (stereo not drawn): the growth with T-47D breast is 51.7%; in the test with BT-549 breast it was 31.6%; in the test with MDA-MB-435 melanoma it was -15.1% (active); in the test with SW-620 colon it was 19.3%; in the test on MCF7 breast, 13.4%; with HCT-116 colon, 6.95% (active). Further, the growth is 9.2% (active) in the test on HCC-2998 colon and 3.05% (active) in the test on KM12 colon.
On to `O=c1[nH]nc(-c2ccc(Br)cc2)cc1Cc1ccc(O)cc1`, for which the growth in the test on T-47D breast was 83.2%; with BT-549 breast, 95.8%; in the test on MDA-MB-435 melanoma, 113%; with SW-620 colon it was 97.3%; in the test with MCF7 breast it was 86%; in the test on HCT-116 colon, 100%. Further, the figures for the growth with HCC-2998 colon and in the test on KM12 colon were 118% and 108%, respectively.
Consider `CC(=O)Nc1ccc(C(=O)Nc2cc(-c3ccccc3)ccc2N)cc1`, for which the growth was 66% in the test on T-47D breast; 102% in the test on BT-549 breast; 60.1% in the test on MDA-MB-435 melanoma; 59.3% with SW-620 colon; 55.6% in the test on MCF7 breast; 50.1% in the test with HCT-116 colon. The growth with HCC-2998 colon was 90.7%; in the test with KM12 colon it was 73.2%.
